In article PMC6212790, “How bacterial xenogeneic silencer rok distinguishes foreign from self DNA in its resident genome”:
Over roughly 33,000 sequences, “e-score” has its median near -0.037; the highest 2% begin near 0.34. What follows is part of a selection rich in the highest values, with near analogues and random picks from the rest.

target: T1, GST-Rok (full length) (Bacillus subtilis subsp. subtilis str. …, UniProt O34857 1-191); experiment: protein binding microarray; Rok is a gene silencer of Bacillus subtilis; high values mean tight binding; conditions: protein: recombinant; tags: GST (pTH5325, pDEST15-Magic modified); dsDNA, one strand shown
T1 sequence: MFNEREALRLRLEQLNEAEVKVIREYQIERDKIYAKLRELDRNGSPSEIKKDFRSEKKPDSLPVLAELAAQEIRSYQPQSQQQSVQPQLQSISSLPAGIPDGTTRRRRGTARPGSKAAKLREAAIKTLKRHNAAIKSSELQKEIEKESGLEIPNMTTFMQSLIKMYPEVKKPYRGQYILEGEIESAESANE
In short: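 Each has a 25-mer constant primer and a 35-mer variable part from a de Bruijn sequence of order 10, covering every non-palindromic 8-mer at least 32 times (palindromic 16). Preference for each 8-mer is given as a rank-based, unitless enrichment score (E-score). Its range runs from 0.5 (most favored) to −0.5 (most disfavored).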

Sequence | binding signal [E-score]
ATTATCTC | -0.0512
CGTAGAAG | 0.128
CTATATAA | 0.345
CGTGCCTA | -0.0621
GGAGGAAA | -0.0576
ACCGGCAA | -0.0643
CCGAACTC | 0.0171
TAGCTACA | 0.37
GGCTGTAC | -0.102
CGTGGTAG | 0.295
ATGGCTTA | 0.0565
GGATATAC | 0.317
GTCCTGTA | -0.0798
CCGCGTCG | 0.0351
ACCGGACC | -0.0925
ATCTACAT | 0.372
CAAGTATA | 0.204
AATTATAC | 0.377
ATTGGTAG | 0.371
ATACATGA | 0.294
AAAGTCGA | -0.0163
GTTAATAA | 0.303
AAGTCCCG | -0.14
GATTATAA | 0.208
GCGTGAAC | 0.00198

Sequence | binding signal [E-score]
ACCGGTAG | 0.374
ATATTGTA | 0.375
CAATAACG | 0.0291
ACGGACAC | -0.126
AGGAAGAA | -0.0233
CCTAGAAA | 0.0461
GCTCTCAA | -0.174
AAACTACT | 0.484
AATTTACA | 0.305
TGTATTAA | 0.241
GGTTAGTA | 0.0365
CAATACTA | 0.261
AATATACT | 0.395
AATACTAG | 0.341
ATTTTATA | 0.41
CGCCCTAC | -0.152
GTATAACA | 0.208
AGGTTAAT | 0.137
ACGTTAGA | 0.156
GCGGTAGC | 0.0476
CATCTATC | 0.289
TCCCCAAA | -0.169
CTATTATC | 0.214
CTAACGCA | 0.101
TATATAAA | 0.399

Sequence | binding signal [E-score]
ATGTCGGC | 0.0255
ACACTATA | 0.245
CAAAGACC | -0.0604
GAACCCAA | -0.176
GAAATATA | 0.283
AAACAGGA | 0.00183
ACTAATTG | 0.184
CCTATCAA | 0.161
GAAAATAC | 0.351
ATCTAGTA | 0.408
AGATATTG | 0.196
TATGGGCA | -0.0796
GAACAGTA | 0.264
ACTATTGG | 0.208
AATTAGTA | 0.416
CCTATAAA | 0.298
TAAACCTA | 0.181
CTTCATAC | 0.0169
ATCTATCA | 0.409
CGTACTTA | 0.264
CTATTTAA | 0.0252
ACCATGCT | -0.182
CAGTTTCA | -0.0996
CCACTGTC | -0.188
AGTATAGA | 0.159

Sequence | binding signal [E-score]
CTCAACTA | 0.13
TCTACTCA | 0.206
GAGTACGA | 0.0148
GATAGCGA | 0.106
ATATATGG | 0.299
CGATTATA | 0.215
GTACGGCA | -0.048
CTACCAAC | 0.164
CAGTGCGG | -0.0903
AGATGAAC | 0.165
TAATAGTA | 0.401
GCAGTTTA | 0.0849
GTTGAGGA | -0.0613
ACATCAAG | 0.00272
ACTATATC | 0.331
ATAGCGAG | -0.0541
ATATAGTG | 0.274
AGATATCG | 0.218
ATCCCAAA | 0.0535
CAATTATC | 0.2
CTTAAAAG | -0.119
AAAATAGT | 0.407
GATCTGAA | -0.0373
ATAAATTC | 0.221
ATAACTAC | 0.316

Sequence | binding signal [E-score]
CGAAAGGC | -0.183
CAGTTGAG | -0.000936
CGGTAGGA | 0.281
AACTACGA | 0.292
CATATATC | 0.25
GGTAGATA | 0.451
CAATATTC | 0.21
ATATTATA | 0.425
CTAATCGA | 0.122
ATACTAAG | 0.175
ATTATCTA | 0.412
ACCTTATC | 0.155
AACATACT | 0.136
ACAATCGG | 0.00195
GAGAGAGA | -0.124
GTAGTAAA | 0.348
AAGTAACT | 0.225
ATAATAAC | 0.312
AACCGCCC | -0.131
TATAGTCA | 0.159
GACAAACA | 0.0661
AGTAGAGA | 0.265
AATGTATC | 0.224
TTATGCAA | 0.154
TGATATAA | 0.371

Sequence | binding signal [E-score]
CATTCTAA | 0.0993
ATGTAAAA | 0.295
CTAGTAAA | 0.328
AATAGAAA | 0.371
AAGATTCC | -0.109
ACTTGTAT | 0.236
AGTAAGGA | -0.0123
AGTATATG | 0.264
ACTGTAGA | 0.373
TGCTTGAA | -0.0266
ATAGAGAT | 0.0483
AATAATGT | 0.222
AATTTTAT | 0.273
AGAAAATA | 0.328
CAGTACGA | -0.048
ACGAACCA | 0.000876
GCGGTAGA | 0.337
ATAAAGAA | -0.0956
AGAATATA | 0.296
CTCGAGCA | -0.112
CTATACTA | 0.288
ACTGGACG | 0.057
AGATAACA | 0.241
TAGGTTCA | 0.128
AATTCTAT | 0.31

Sequence | binding signal [E-score]
CAGGCATG | -0.176
GTAAATTA | 0.383
AGTATTTA | 0.344
GGAGCAGA | -0.132
ACTATCAC | 0.34
ATAATATC | 0.274
CACGTTGA | 0.088
GCCCGTAA | -0.148
CTTAATAC | 0.18
AGGTGAGC | -0.0616
ACATATGA | 0.069
AGTAAATG | 0.19
CGCCTATA | 0.00134
GTACTAAA | 0.241
AATACTAT | 0.359
ATATAGGG | -0.0461
AGCTATAA | 0.25
ATTATATC | 0.377
GGTGTGTA | 0.271
CTATGTCA | 0.225
ACATCTAG | 0.325
AGTGGTAG | 0.393
ACTCACTA | 0.177
ACAAATTA | 0.338
AGTATTAC | 0.26

Sequence | binding signal [E-score]
AACTAAAC | 0.138
CTATCTTC | 0.11
CATATGAA | 0.0706
AACTAGAG | 0.107
TGTAGACA | 0.159
TAAATACA | 0.333
ATTATTAC | 0.382
AATATTAA | 0.334
CAAATTTA | 0.168
AATTACCG | 0.32
ATATATAC | 0.396
AGCAAACC | 0.0585
ATAGCTAG | 0.273
AATAGAAT | 0.329
CATGGTCA | -0.1
AAAATGTA | 0.287
AGTAGTTA | 0.434
GGTATAGA | 0.222
AGGACTAC | -0.0384
AAATCTAA | 0.157
CCGGCGAA | -0.00971
ATCTAATA | 0.313
AAATTACA | 0.301
AGGGTGAA | -0.17
CCTTAATC | -0.174

Sequence | binding signal [E-score]
CAAAACTG | -0.0906
ACCAATCC | 0.0382
CATACTAG | 0.312
TCCGTAGA | 0.118
CGGTAGAA | 0.417
AATATTGG | 0.103
AAATTACT | 0.386
TAATAACA | 0.238
ATGGTAAC | 0.214
TACGACCA | -0.0634
AATAGTTA | 0.372
ATAGATAC | 0.331
CAATAGTG | 0.287
AGTATTAA | 0.29
ATAGTCTG | 0.347
CTAATGTA | 0.184
CGACTACG | -0.0988
CTAACATA | 0.186
AGCTACAT | 0.364
ATGCATGG | 0.0449
CATAAAAG | 0.102
CAAAATAC | 0.351
AAGATGAC | 0.0776
ATATAAAC | 0.262
